What follows are sequences tested on PPARa:RXRa (NR concentration 270 nM, RXRa partner concentration 90 nM) (assay: PBM binding z-score (relative to random genomic background probes); higher = stronger binding; sequences stand for … in GC…GCGATTGACAGCGTAGAATGAAGG).
Description: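 Protein-binding microarray (Agilent 4x180K custom design, double-stranded 60-nt probes: 5' GC cap, 34-nt variable region, 24-nt constant primer region; full probe sequence given). Purified or IVT nuclear receptor:RXRα heterodimers (3:1 NR:RXRα, mostly 270:90 nM) or homodimers were incubated for 1 h in PBS with 2% milk and no ligand, then detected with Alexa488 antibodies. Fluorescence from o1-orientation probes (~5 replicates averaged) was converted to z-scores against 500 random hg19 background probes. Variable regions are seed direct-repeat (DR0–DR5) sites, all their single-nucleotide variants and half-site ablations.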

Sequence | PBM binding z-score
CCTACTGGTCCAAGGTCATTGATCAGTCAAAGCA | 3.59
AGAATGAGGTCACCAAAGATCAGGGAAACGCTTG | 6.33
AGTCAAAGTGCATCTAGGTAACGTAAGATATGCT | 1.21
CTACCAAGGTCAACAAGGTCGTTGATTACTATTC | 6.16
TCTCGGAGGACACTAAAGGTCAGAGCTCGACATC | 3.42
TACCCTAGGTCATTCAGGGGCCAGTATAGAAAGC | 3.81
CGAACGAGGTCAAAGGACAGTGAAAGGCGACGTA | 6.37
ATATGTAGGTTAACTGGGGTCATTCAGACTAGGC | 5.96
AGTCAAAGTTCAGGACGACGTAACGTAAAGCACG | 2.98
CGTCCAAAGTCAAAGGTCAGTGAAGAGATGACGG | 5.06
CGAACAAGGTCATTGACAGGACAGTGAATAGTAA | 5.93
ATATGTAGGTTACATCCGGGTCATCCAGGCTATG | 4.41
GCTTACGGGTCCAAGGTTATAGCATGAATAGAAT | 1.78
CGAACTAGGTCATCCAGGTCAGTGAATACATTGA | 5.17
TGTCAACGTTCAAAGGTAACGTAAGTATCCACAC | 1.49
CCTACTGGACCAAGGTCATTGATCAGTCAAAGCA | 3.97
CGAACGAGGTCATCCAGGACAGTGAATACATTGA | 6.37
GCTGCTAGGTCAACTGATGGTCACCTAAAGCTCG | 3.99
TCTCGGAGGAAACGAAAGGTCAGAGCTCGACATC | 3.66
CTATGTAGGTTAGGGGGGTCATTCAGTTTGAAAG | 5.95

Sequence | PBM binding z-score
CCGAGTAGGTTACGAGGGGTCATTCAGTGCGAAT | 5.09
TGTCAAAGTTCAAAGGTGACGTAAGTATCCACAC | 6.09
CCTTACGGGTAACGAGGTTATAGCACGACGAGCG | 1.62
ATATGTAGGTTATCGGGTCATACAGTTTGCGCAT | 5.09
CGTCCGAGGTCATAGGAGGTCAGTGAAGACAGAT | 6.37
ACTTACGGGTCTACGAGGTTATAGCACGCGTATA | 1.2
CCTCGGAGGACAGAAGGTCAAAGCTGTCCGCTTT | 3.67
AACGAAAGGTCGAAGGTGAGTATACCCACCCGAA | 4.89
CGAACTAGGTCATTGACAGGACAATGAATAGTAA | 5.06
TGTATGAGGTTAAAGATCAGGGAACGTGGCGTCG | 4.16
CCGAGAAGGTTACGAGGGGGCATTCAGTGCGAAT | 4.3
CATACAGGGTCGGCTAGGCCAGAGTAGGGACGGC | 0.514
GATACAGGGTCGGCTAGAGGCCAGAGTATGGAAA | 1.36
TAGCCTAGGTCATTCAGGGGCCACTATAGAAAGC | 3.95
GGAACGAGGTCAAGTTGATAGCAGAGTTTGATGG | 6.38
GGAACGAGGGCATTCGAGTTCATAGCATGGCGAT | 2.7
CCTAGTTGTTCAGGAGGTCACACACCGGATATGA | 4.17
CGTCCAAGGACAATGCTAGGTCAGTGAAAGCATT | 0.16
TATAAAGGGTCAAAGGCCAGAGTACGAATGTCGA | 6.43
CGAACTAGGTCACCCAGGACAGTGAATACATTGA | 4.82

Source: the supplement of paper PMC6555819
